The structures appear in SMILES notation. Where “and” joins values, the source holds several entries; their conditions need not be identical. Equal entries are not always repeated. Unmarked numbers belong to inactive results. Records with an inconclusive call do not appear. Calls of active or inactive are those of the source. Unless noted, the call rests on the fitted dose curve; in most records, active means well fitted curve in the direction sought with a large enough effect in the repeat runs; inconclusive means weak or mixed curves; inactive means no such curve, though single readings can be large; an effect the other way counts as inactive or inconclusive.

The nature of assay [1]: qHTS assay to identify small molecule antagonists of the estrogen related receptor (ERR) signaling pathway from Tox21 library - cell viability counter screen (AID 1224834). Further: nearly all actives have a fitted effect of over 30% in size. The gist of the method: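 Seeded ERR cells were rested 6 h at 37 C/5% CO2 before compounds, positive and negative controls or DMSO were added. Incubation continued for 17.5 h, and viability was then quantified by CellTiter-Fluor fluorescence.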
In general terms: In qHTS, concentration-response curves come from the screen itself.

Assay [2] addresses Luciferin 4-monooxygenase (Photinus pyralis) (UniProt P08659). Nature of the assay: qHTS assay to identify small molecule inhibitors of firefly luciferase (AID 1224835). Further: nearly all actives have a fitted effect of over 25% in size. Further: potency means the concentration at half of the fitted maximal effect. A digest of the protocol: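 Inhibition of purified Photinus luciferase is measured by luminescence. Substrate levels (D-luciferin, ATP) sit at their KM values. Each compound is tested in a concentration series.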

Assay [3] can be described thus: qHTS assay to identify small molecule agonists of the constitutive androstane receptor (CAR) signaling pathway - cell viability counter screen (AID 1224836). Further: nearly all actives have a fitted effect of over 45% in size. A digest of the protocol: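 Fluorescence from CellTiter-Fluor indicates live cells after 23 h exposure. The human hepatoma line expresses hCAR and a CYP2B6-2.2kb reporter. Incubation medium contains 0.75 uM PK11195 (final).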

The nature of assay [4]: qHTS assay to identify small molecule antagonists of the constitutive androstane receptor (CAR) signaling pathway - cell viability counter screen (AID 1224837). Further: nearly all actives have a fitted effect of over 45% in size. The gist of the method:
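To flag cytotoxic false antagonists, HepG2 hCAR/CYP2B6-2.2kb cells were treated 23 hr with 15-concentration compound series and 50 nM CITCO at 37 C/5% CO2; CellTiter-Fluor fluorescence was the measured end point.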

In assay [5] the target is Nuclear receptor subfamily 1 group I member 3 (Homo sapiens) (UniProt Q14994). The assay is described as follows: qHTS assay to identify small molecule antagonists of the constitutive androstane receptor (CAR) signaling pathway (AID 1224838).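 Further: HepG2 cells stably expressing hCAR with CYP2B6 luciferase reporter stimulated by CITCO; nearly all actives have a fitted effect of over 40% in size.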 The gist of the method: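 Human hepatoma HepG2 cells expressing hCAR and a CYP2B6 promoter (2.2 kb) luciferase construct; compound titration (15 points) with 50 nM CITCO final, 24 h at 37 C/5% CO2; luminescence via ONE-Glo after 30 min at room temperature.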

The target is the same in assay [6]. Nature of the assay: qHTS assay to identify small molecule agonists of the constitutive androstane receptor (CAR) signaling pathway (AID 1224839). Further: nearly all actives have a fitted effect of over 15% in size. Further: potency means the concentration at half of the fitted maximal effect.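 On activation: HepG2 cells stably carrying human CAR and a CYP2B6 luciferase reporter.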 A digest of the protocol: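 Stable hCAR/CYP2B6-2.2kb HepG2 line in DMEM with 10% FBS; compounds (15 concentrations) and 0.75 uM PK11195 final, 24 h at 37 C/5% CO2, then ONE-Glo luminescence after 30 min.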
A short description of assay [7]: qHTS assay to identify small molecule antagonists of the estrogen related receptor signaling pathway with the pleiotropic PPARgamma coactivator (PGC) from Tox21 10K library - cell viability counter screen (AID 1224840; active means well fitted cell-killing curve with a large enough effect in the repeat runs, not every such curve was filed as active; further: nearly all actives have a fitted effect of over 40% in size). A digest of the protocol: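 Seeded PGC/ERR cells (2,000/well, 6 h, 37 C/5% CO2) get compound by pin tool; 17.5 h incubation at 37 C; CellTiter-Fluor added, 30 min, fluorescence measured.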

Assay [8] is described as follows: qHTS assay to identify small molecule antagonists of the estrogen related receptor signaling pathway with the pleiotropic PPARgamma coactivator (PGC) from Tox21 10K library (AID 1224841; call rule not given here; further: actives are mostly falling curves and most rising ones were filed inactive; nearly all actives have a fitted effect of over 50% in size). The gist of the method: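 Test chemicals dissolved in DMSO were applied to pre-incubated (6 h) PGC/ERR cells at 2,000 cells/well for an 18 h, 37 C treatment; reporter luminescence was then read using One-Glo.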

Assay [9] in a line: qHTS assay to identify small molecule agonists of the estrogen related receptor signaling pathway with the pleiotropic PPARgamma coactivator (PGC) from Tox21 10K library (AID 1224842). Further: nearly all actives have a fitted effect of over 15% in size. The gist of the method: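 Luminescence from One-Glo (30 min, room temperature) measured after PGC/ERR cells had 18 h at 37 C with pinned compound (23 nL in DMSO). Cells had been seeded at 2,000 per well and pre-incubated 6 h.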

Assay [10] has as its target Thyrotropin receptor (Homo sapiens) (UniProt P16473). Nature of the assay: qHTS assay to identify small molecule agonists of the thyroid stimulating hormone receptor (TSHR) signaling pathway (AID 1224843; calls by dose curve; further: nearly all actives have a fitted effect of over 45% in size). The gist of the method: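 Agonist activity read as cAMP rise via d2/cryptate HTRF competition, 1 h room-temperature detection, in HEK293 cells expressing TSHR. Fifteen-point titrations, each run in triplicate, with a 30 min room-temperature incubation beforehand.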

Assay [11] can be described thus: qHTS assay to identify small molecule agonists of the hypoxia (HIF-1) signaling pathway - cell viability counter screen (AID 1224844; calls by dose curve; further: nearly all actives have a fitted effect of over 50% in size). The gist of the method:
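HRE-bla ME-180; 0.5% dFBS; cpd 17 h, 37C, 5% CO2; CellTiter-Glo lum., 30 min RT, post-FRET read, same wells.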

Assay [12] is described as follows: qHTS assay to identify small molecule agonists of H2AX (AID 1224845; active means well fitted activation curve with a large enough effect in the signal ratio in the repeat runs, not every such curve was filed as active; the % refers to the signal ratio). A digest of the protocol: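 Phospho-H2AX Ser139 measured by HTRF (ex 320 nm; em 665 and 620 nm) after 24 hr antibody incubation. Compounds, 15 concentrations, 0.76% DMSO, were applied to CHO-K1 cells for 3hr at 37C before lysis.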
Assay [13] can be described thus: qHTS assay to identify small molecule agonists of the hypoxia (HIF-1) signaling pathway (AID 1224846; active means well fitted activation curve with a large enough effect in the signal ratio in the repeat runs, not every such curve was filed as active; the % refers to the signal ratio). A digest of the protocol:
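Reporter induction in HRE-bla ME-180 cells is taken as agonism: cells sit 5 hrs after plating, receive compounds or DMSO only, incubate 17 hrs at 37C under 5% CO2, and are loaded with CCF4-AM for beta-lactamase FRET measurement.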

The nature of assay [14]: qHTS assay to identify small molecule antagonists of the estrogen related receptor (ERR) signaling pathway from Tox21 library (AID 1224848). Further: nearly all actives have a fitted effect of over 50% in size. The gist of the method:
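Luciferase luminescence (ONE-Glo, 30 min room temperature) was the read-out. Cells of the NTP-supplied ERR line, 2,000 per well, were given 6 h at 37 C before compound addition in DMSO and 18 h exposure at 37 C.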

Assay [15] in a line: qHTS assay to identify small molecule agonists of the estrogen related receptor (ERR) signaling pathway from Tox21 library (AID 1224849; calls by dose curve; further: nearly all actives have a fitted effect of over 15% in size). The note with it: ERR reporter cell line, ONE-Glo luciferase, 18 h. The gist of the method:
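Tox21 compounds tested for ERR agonism in an NTP reporter cell line: 18 h treatment at 37 C, then ONE-Glo luminescence.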

Assay [16] in a line: qHTS RealTime-Glo MT Cell Viability Assay in HepG2 cells - 24 hour (AID 1224867). Further: nearly all actives have a fitted effect of over 50% in size. The gist of the method: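 Tox21 10K library screened in qHTS format on HepG2 cells carrying RealTime-Glo reagents. Compounds were added after a 5 h preincubation, and the luminescent signal from continuous culture was measured repeatedly during 40 h treatment.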
Assay [17] in a line: qHTS RealTime-Glo MT Cell Viability Assay in HEK293 cells - 32 hour (AID 1224868). A digest of the protocol:
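Luminescence generated by NanoLuc from substrate produced by living HEK293 cells served as the viability signal. Each value reflects the reading at its stated time point during continuous 40 h compound exposure at 37 C.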

Assay [18] is described as follows: qHTS assay to identify small molecule agonists of H2AX - cell viability counter screen (AID 1224847; calls by dose curve; further: top concentration of the series differs between compounds; nearly all actives have a fitted effect of over 30% in size). The gist of the method:
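Viability of CHO-K1 (wild type) cells after 3 hr compound exposure was measured by CellTiter-Glo luminescence.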

Assay [19] in a line: A CellTox Green Cytotoxicity Assay to monitor cytotoxicity in HEK293 cells - 0 hour (AID 1224869). Further: nearly all actives have a fitted effect of over 50% in size. A digest of the protocol:
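Tox21 screen in HEK293: membrane-impermeant cyanine dye fluoresces on binding dead-cell DNA; compound pinned 5 h post-seeding, plates held at 37 C, signal read repeatedly through 40 h.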
On the % scale 0 is the no-effect control and ±100 the full control effect.

Sequence of Nuclear receptor subfamily 1 group I member 3 (Homo sapiens) (Q14994 whole entry, looked up): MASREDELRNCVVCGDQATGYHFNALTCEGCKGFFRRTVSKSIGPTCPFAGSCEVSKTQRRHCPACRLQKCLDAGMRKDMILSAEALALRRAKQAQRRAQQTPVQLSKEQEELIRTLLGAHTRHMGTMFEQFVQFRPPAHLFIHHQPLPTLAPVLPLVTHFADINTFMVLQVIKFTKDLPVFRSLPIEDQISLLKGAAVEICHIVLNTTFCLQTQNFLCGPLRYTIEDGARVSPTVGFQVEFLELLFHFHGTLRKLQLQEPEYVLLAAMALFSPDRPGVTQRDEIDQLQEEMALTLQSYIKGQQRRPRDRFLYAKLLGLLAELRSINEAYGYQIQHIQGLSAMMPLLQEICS
Sequence of Thyrotropin receptor (Homo sapiens) (P16473 whole entry, looked up): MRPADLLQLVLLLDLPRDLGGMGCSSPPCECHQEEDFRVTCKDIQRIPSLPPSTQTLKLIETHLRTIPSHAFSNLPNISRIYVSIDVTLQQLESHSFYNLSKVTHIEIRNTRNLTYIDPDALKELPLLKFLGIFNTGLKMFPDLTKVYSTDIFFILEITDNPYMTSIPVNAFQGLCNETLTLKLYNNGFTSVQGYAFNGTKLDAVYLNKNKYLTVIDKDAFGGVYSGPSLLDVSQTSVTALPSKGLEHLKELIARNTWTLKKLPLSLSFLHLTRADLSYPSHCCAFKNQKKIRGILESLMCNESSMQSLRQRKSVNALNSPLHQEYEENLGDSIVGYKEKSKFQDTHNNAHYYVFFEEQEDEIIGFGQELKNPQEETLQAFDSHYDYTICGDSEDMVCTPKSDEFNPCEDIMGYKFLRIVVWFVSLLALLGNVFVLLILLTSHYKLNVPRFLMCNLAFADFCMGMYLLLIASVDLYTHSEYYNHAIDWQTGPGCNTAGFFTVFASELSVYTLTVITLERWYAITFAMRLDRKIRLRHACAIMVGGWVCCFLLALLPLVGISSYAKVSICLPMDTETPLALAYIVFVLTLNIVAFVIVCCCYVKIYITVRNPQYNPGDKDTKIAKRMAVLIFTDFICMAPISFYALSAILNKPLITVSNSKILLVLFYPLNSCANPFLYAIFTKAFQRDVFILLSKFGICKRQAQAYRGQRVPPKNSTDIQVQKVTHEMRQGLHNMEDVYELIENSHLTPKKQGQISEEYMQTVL
Sequence of Luciferin 4-monooxygenase (Photinus pyralis) (P08659 whole entry, looked up): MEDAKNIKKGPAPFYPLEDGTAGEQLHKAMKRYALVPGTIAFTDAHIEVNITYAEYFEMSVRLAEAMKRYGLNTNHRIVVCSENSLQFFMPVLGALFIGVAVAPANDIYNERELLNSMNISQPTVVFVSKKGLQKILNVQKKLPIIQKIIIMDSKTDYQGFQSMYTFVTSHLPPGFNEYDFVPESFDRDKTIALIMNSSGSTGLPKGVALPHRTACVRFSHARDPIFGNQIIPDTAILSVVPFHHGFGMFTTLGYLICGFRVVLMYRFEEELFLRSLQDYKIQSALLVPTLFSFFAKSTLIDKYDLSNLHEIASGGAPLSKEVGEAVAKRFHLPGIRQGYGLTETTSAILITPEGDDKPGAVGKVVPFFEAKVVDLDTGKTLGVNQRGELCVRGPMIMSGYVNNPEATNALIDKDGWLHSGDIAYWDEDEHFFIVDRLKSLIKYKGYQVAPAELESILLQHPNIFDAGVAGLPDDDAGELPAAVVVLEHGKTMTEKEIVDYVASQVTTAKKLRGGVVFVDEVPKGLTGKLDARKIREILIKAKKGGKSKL

As for `CCCCCCCCCCCCOCC1CO1` (centres undefined), the Potency entry in assay [1], in [2], in assay [3], in [4], in [5] and in assay [6] was “inactive” each time. Besides, the Potency entry in assay [7], in [8], in assay [9], in [10], in assay [11] and in assay [12] was “inactive” throughout. Further, the Potency result in [14], in [16] and in assay [17] was “inactive” each time. Further, the molecule was classed as inactive in [13]. Also, the activity change, positive = activation in assay [15] (at 92.4 µM (top of the series)) was -2.77% and -4.37%.
Turning to `CCCCC(CC)COC(C)=O` (centres undefined), the Potency entry in assay [1], in assay [2], in assay [3], in [4], in [6] and in [7] was “inactive” throughout. Further, the Potency result in [8], in [9], in assay [10], in [11], in [12] and in assay [18] was “inactive” throughout. Also, the Potency result in assay [14], in assay [16] and in assay [17] was “inactive” in each case. Also, in assay [13], the outcome was inactive. In assay [15] (at 92.4 µM (top of the series)), the activity change, positive = activation is 8.75% and 0.0839%.
For `CCOC(=O)[C@H](CCc1ccccc1)N[C@@H](C)C(=O)N1Cc2ccccc2C[C@H]1C(=O)O`, the Potency entry in assay [1], in assay [2], in assay [3], in [4], in assay [5] and in [6] was “inactive” in each case. Also, the Potency entry in assay [7], in [8], in assay [9], in [11], in assay [12] and in [18] was “inactive” each time. The Potency entry in assay [14], in assay [16], in assay [17] and in assay [19] was “inactive” throughout. The result in [13] was inactive. The activity change, positive = activation in assay [15] (at 42.5 µM (top of the series)) is -3.47%; in assay [15] (at 92.4 µM (top of the series)), -6.49%.
`CN(C)c1cccc(O)c1`: the Potency result in [1], in assay [3], in [4], in [7], in assay [10] and in assay [11] was “inactive” in each case. The Potency entry in [12], in assay [18], in assay [16] and in [17] was “inactive” throughout. For the same molecule, the Potency in assay [2] was 31.7 µM (active); in assay [6], 62.1 µM (active). In addition, the outcome in [13] was inactive.
As to `Clc1ccc(Cl)c(Cl)c1Cl`, the Potency result in assay [1], in assay [2], in assay [3], in assay [4], in [5] and in assay [6] was “inactive” throughout. Besides, the Potency entry in assay [7], in assay [10], in assay [11], in assay [12], in [16] and in assay [17] was “inactive” each time.
Take `CNC[C@H](O)[C@@H](O)[C@H](O)[C@H](O)CO`: the Potency result in [1], in assay [2], in assay [3], in assay [4], in [5] and in assay [6] was “inactive” in each case. Moreover, the Potency result in [7], in [10], in assay [11], in assay [12], in [18] and in assay [16] was “inactive” each time. The Potency entry in [17] and in [19] was “inactive” throughout.
Take `C[C@@H](O)[C@H]1C(=O)N2C(C(=O)O)=C(S[C@@H]3CN[C@H](C(=O)N(C)C)C3)[C@H](C)[C@H]12`: the Potency result in assay [1], in [2], in assay [3], in assay [4], in assay [6] and in assay [7] was “inactive” in each case. In addition, the Potency result in assay [8], in assay [9], in assay [10], in [11], in [12] and in assay [18] was “inactive” each time. The Potency result in assay [14], in assay [16], in assay [17] and in assay [19] was “inactive” throughout. Further, the activity change, positive = activation in assay [15] (at 42.5 µM (top of the series)) is 6.5% and 3.13%.

Source of the values: PubChem BioAssay (Tox21).
